According to PubChem BioAssay (NCI):
Compounds without any hit were thinned out: in the full panel of roughly 83,000, 20% have a hit.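 Note: values are percent growth. 100 is the growth of untreated cells, values between 100 and 0 indicate rising inhibition; between -100 and 0 indicates cell death.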 Values without a mark were called inactive. Calls of active or inactive are those of the source. How the source made its calls: active means growth percent below 10; inactive means the rest.

Tests used:
Experiment in all cases: NCI-60 one-dose screen, 48 h (100 = growth as untreated, 0 = no growth, -100 = all killed)
Conditions in all cases: 10 µM unless noted
T-47D breast = system: T-47D breast
BT-549 breast = system: BT-549 breast
MDA-MB-435 melanoma = system: MDA-MB-435 melanoma
SW-620 colon = system: SW-620 colon
MCF7 breast = system: MCF7 breast
HCT-116 colon = system: HCT-116 colon
HCC-2998 colon = system: HCC-2998 colon
KM12 colon = system: KM12 colon

Row | SMILES | growth (T-47D breast) | growth (BT-549 breast) | growth (MDA-MB-435 melanoma) | growth (SW-620 colon) | growth (MCF7 breast) | growth (HCT-116 colon) | growth (HCC-2998 colon) | growth (KM12 colon)
1 | CC1(C)CC(=O)C2=C(C1)OC(C(=O)c1ccccc1)C2c1cccc(Oc2ccccc2)c1 (stereo not given) | 5.71% (active) | 40.1% | 44.5% | 54.2% | 28.5% | 33.8% | 71.9% | 37.7%
2 | COc1ccc(NC(=O)CSc2oc(-c3ccccc3)nc2S(=O)(=O)c2ccc(Cl)cc2)c(OC)c1 | 60.5% | 61.7% | 86.6% | 81.7% | 73.8% | 41.6% | 83.5% | 71.9%
3 | [2H]C([2H])([2H])Oc1ccc(/C=C/C(=O)/C=C(O)/C=C/c2ccc(OC([2H])([2H])[2H])c(OC([2H])([2H])[2H])c2)cc1OC([2H])([2H])[2H] | 21.8% | 34.4% | 12.3% | 27.4% | 4.59% (active) | 5.1% (active) | 76.4% | 30.6%
4 | CC(CN)[C@@H]1CC[C@]2(CO)CC[C@]3(C)[C@H](CC[C@@H]4[C@@]5(C)CCC(NCCO)C(C)(C)[C@@H]5CC[C@]43C)[C@@H]12 (stereo not given in full) | 77.5% | 64.7% | 31% | -60.9% (active) | 3.04% (active) | 6.92% (active) | -26.8% (active) | 32.6%
5 | COc1cc2c(c(OC)c1OC)CCC(c1cccc(NC(=O)c3cccc(Cl)c3)c1)O2 (stereo not given) | 59.1% | 97.2% | 89.9% | 93.9% | 84.4% | 87.7% | 100% | 97.1%
6 | O=S(=O)(c1ccc(NCSc2nc3ccccc3s2)cc1)c1ccc(NCSc2nc3ccccc3s2)cc1 | 63.9% | 87.5% | 112% | 100% | 97.5% | 86.5% | 95.5% | 102%
7 | CCCCCCCCOC(=O)c1c(C)[nH]c(/C=C2\N=C(c3ccc[nH]3)C=C2OC)c1C | 4.23% (active) | 10.4% | -19.4% (active) | 5.83% (active) | -58.1% (active) | -83.5% (active) | -26.4% (active) | 0.693% (active)
8 | C=C(C)[C@@H]1CC[C@]2(COC(=O)c3cccnc3)CC[C@]3(C)[C@H](CC[C@@H]4[C@@]5(C)CCCN(C(=O)c6cccnc6)C(C)(C)[C@@H]5CC[C@]43C)[C@@H]12 | 31.3% | 51.9% | 38.3% | 32.2% | 25.6% | 28.1% | 50.1% | 31.2%
9 | C=CCNc1ccc2c3c(cccc13)C(=O)N(CC=C)C2=O | 83% | 98.4% | 109% | 108% | 34% | 86.5% | 106% | 101%
10 | O=CN1N=C(c2cccc(Nc3ccncc3)c2)CC1c1ccc2c(c1)OCO2 (stereo not given) | 79.1% | 106% | 92.1% | 102% | 81.7% | 83.1% | 98.5% | 98.4%
11 | CN1C(=O)N(C)C2C1NN=c1s/c(=C\c3ccccc3F)c(=O)n12 (stereo not given) | 52.6% | 18.9% | -40.2% (active) | 18.8% | 18.6% | 14% | 5.08% (active) | 17.4%
12 | Cc1csc(Nc2nc(-c3cccc(Cl)c3)nc(C(Cl)(Cl)Cl)n2)n1 | 5.33% (active) | 96.8% | 54.1% | 42.4% | 20.7% | 37.9% | 7.13% (active) | 13.8%
13 | Cc1ccc(C23CCC(=O)N2CCc2cncn23)cc1 (stereo not given) | 91.2% | 100% | 101% | 97.7% | 97.9% | 104% | 107% | 101%
14 | O=C1NC(=O)C(=Cc2cc(-c3ccc(Cl)cc3)n(-c3ccccc3)n2)C(=O)N1 | 93.6% | 83.9% | 94.5% | 96.7% | 93.2% | 94% | 110% | 102%
15 | CC(=O)/C(Br)=C/c1ccc(Br)o1 | 44.8% | 52.1% | 62.4% | 15.4% | 33% | -66.2% (active) | 93.4% | 105%
